Compound activity deposited in PubChem by National Center for Advancing Translational Sciences (NCATS).
Pf growth 48h: inhibits P. falciparum growth in the first generation, 48 h. AID 504832. 5.9% of 310,000 active. P. falciparum luciferase growth in erythrocytes, 48 h. Potency, µM (series often up to 28.7 µM), inactives show at the top dose activity change, negative = inhibition, most hits filed as inhibitors; note: potency is the fitted concentration of half-maximal effect; % is set by controls: 0 for no effect and ±100 for the full control effect
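First compound was added to culture medium, then infected red cells at 0.1% parasitemia and 2% hematocrit (final). After incubation at 37 C under 5% CO2, luciferase detection reagent was dispensed and light output recorded.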
Pf growth 96h: P. falciparum growth inhibition at 96 hour, primary screen for plastid delayed-death inhibitors; 6.9% of 320,000 active; Potency, µM (highest dose often 28.7 µM), inactives show top-dose activity change, negative = inhibition, most hits filed as inhibitors; P. falciparum luciferase reporter growth, 96 h; note: potency is the fitted concentration of half-maximal effect; % is set by controls: 0 for no effect and ±100 for the full control effect
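Parasite growth measured via integrated firefly luciferase reporter in P. falciparum. Infected erythrocytes at 2% hematocrit, 0.05% parasitemia final were treated 96 hours at 37 C under 5% CO2, and luminescence was read.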
Shiga inhibitor: blocks Shiga toxin action in Vero cells. inhibition, % at 38.7 µM. AID 2315. Vero cells, Shiga toxin protein synthesis inhibition reporter. 9.2% of 290,000 active; in the data active = inhibition mostly above about 28%, no sharp cut-off; inactive = mostly below about 43%; note: 0% is about no effect
Cycloheximide cs: affects cycloheximide protein synthesis inhibition readout, counter-screen | cell reporter, cycloheximide protein synthesis inhibition counterscreen | max response, % | 12% of 300,000 active; in the data active = max response mostly above about 13%, no sharp cut-off; inactive = mostly below about 14%; note: read at 38.3 µM for the half of the compounds with a filed dose; 0% is about no effect
NS1 function inh: influenza NS1 inhibition | Potency, µM (titrated, usually from 46.1 µM), for inactives: at the highest dose activity, positive = more growth | 0.4% of 270,000 active | AID 2326; calls by dose curve; note: potency is the fitted concentration of half-maximal effect; actives are rising curves; nearly all actives have a fitted effect of over 50% in size
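OD600 was taken as the measure of yeast growth restored by compound in an NS1-expressing S. cerevisiae strain. Cells had been washed out of glucose medium and diluted 1:100 into galactose -URA medium, pH 6.0.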
* marks the source's active call; other numbers are inactive results; [ ] = remark or other dose. The list is not random: actives were taken first. Their share in the collection is about 21%. Unless noted, calls come from the whole dose curve; as a rule, active = well fitted inhibition curve with a large enough effect; inconclusive = small, poorly fitted or top-dose-only effect, or another doubt; inactive = no such curve, though single readings can be large or run the other way.

`O=C(CNC(=O)c1cccs1)c1ccc(Br)cc1` gave Pf growth 48h 124%, Pf growth 96h 0%, Shiga inhibitor 109*, Cycloheximide cs 39* and NS1 function inh -7%.
For Cc1ccc(NC(=O)CCC(=O)NNC(=O)c2ccccc2Cl)c(C)c1 the results were Pf growth 48h 24%, Pf growth 96h 25%, Shiga inhibitor 2, Cycloheximide cs 1 and NS1 function inh 3%.
`Fc1ccc(/C=N/NC(=S)Nc2cccnc2)cc1F` gave Pf growth 48h 4%, Pf growth 96h -51%, Shiga inhibitor -1 and Cycloheximide cs 5.
For CCn1c(SCC(=O)N2CCCc3ccccc32)nnc1-c1c[nH]c2ccccc12 the results were Pf growth 48h inconclusive, Pf growth 96h 7%, Shiga inhibitor -12, Cycloheximide cs -4 and NS1 function inh -37%.
`COc1cc(C(C)=O)ccc1OCC(=O)Nc1cc(Cl)ccc1-n1cncn1` gave Pf growth 48h -1% and Pf growth 96h -24%.
`Cc1cccc(Nc2nnc(SC(C)C(=O)NC3CC3)s2)c1` (centres undefined) gave Pf growth 48h 13µM* and Pf growth 96h 10µM*.
`COc1ccc(OC)c(C2C3=C(N=C4SCC(=O)N42)c2ccccc2CC3)c1` (centres undefined) gave Pf growth 48h inconclusive, Pf growth 96h inconclusive, Shiga inhibitor -1, Cycloheximide cs 1 and NS1 function inh inconclusive.
O=c1cc(/C=C/c2cccs2)[nH]c2ccccc12 was read as Pf growth 48h 9.3µM*, Shiga inhibitor 52, Cycloheximide cs 18 and NS1 function inh -8%.
O=C(c1ccc(Cl)cc1Cl)N1CCSCC1 was read as Pf growth 48h inconclusive, Pf growth 96h 25%, Shiga inhibitor 21, Cycloheximide cs -1 and NS1 function inh 4%.
`O=C(NCCCNCc1ccccc1)c1ccncc1` gave Pf growth 48h -2%, Pf growth 96h inconclusive, Shiga inhibitor 2, Cycloheximide cs -3 and NS1 function inh 0%.
O=C(Nc1ccccc1N1CCCC1)c1cccc(-c2cc3ccccc3oc2=O)c1 was read as Pf growth 48h inconclusive, Pf growth 96h inconclusive, Shiga inhibitor 29, Cycloheximide cs 18* and NS1 function inh inconclusive.
`Cc1ccc(C(=O)COc2nc(C)nc3ccccc23)cc1` gave Pf growth 48h 232%, Pf growth 96h 49%, Shiga inhibitor 80*, Cycloheximide cs 24* and NS1 function inh 0%.
`CN(C)c1ccc(/C=C/C(=O)c2cccc(Br)c2)cc1` gave Pf growth 48h 81%, Pf growth 96h inconclusive, Shiga inhibitor 127*, Cycloheximide cs 64* and NS1 function inh -5%.
O=c1c2ccccc2nc(COc2ccccc2)n1/N=C/c1cn[nH]c1-c1ccccc1 was read as Pf growth 48h inconclusive, Pf growth 96h 10µM*, Shiga inhibitor 44*, Cycloheximide cs 1 and NS1 function inh 13%.
`CCOC(=O)c1c(-c2ccc(C)s2)csc1NC(=O)c1ccco1` gave Pf growth 48h 4%, Shiga inhibitor 19, Cycloheximide cs 0 and NS1 function inh -3%.
CCOC(=O)C(=Cc1ccc(-c2ccsc2C(=O)OC)o1)C(=O)OCC was read as Pf growth 48h inconclusive, Pf growth 96h -18%, Shiga inhibitor -6, Cycloheximide cs -2 and NS1 function inh 1%.
O=C(Nc1cccc(C(=O)Nc2ccccc2F)c1)c1ccccc1 was read as Pf growth 48h 18%, Pf growth 96h 8%, Shiga inhibitor 2, Cycloheximide cs -4 and NS1 function inh -7%.
For COc1ccc(S(=O)(=O)NCc2ccco2)cc1N(C)S(=O)(=O)c1ccccc1 the results were Pf growth 48h -5%, Pf growth 96h inconclusive, Shiga inhibitor 51*, Cycloheximide cs 33* and NS1 function inh 2%.
Screening C=CCNc1oc(C2CCCC2)nc1C#N returned Pf growth 48h -4% and Pf growth 96h 17%.
For CCCNC(C)(C)COC(=O)c1ccccc1 the results were Pf growth 48h -15% and Pf growth 96h 6%.
`COc1ccccc1/C=C/C(=O)Nc1cccc(S(=O)(=O)NC2=NCCCCC2)c1` gave Pf growth 48h inconclusive, Pf growth 96h inconclusive, Shiga inhibitor 38 and Cycloheximide cs 4.
Screening COc1ccc(C2c3ccc(O)cc3Oc3ncn(CCN4CCOCC4)c(=N)c32)cc1 (centres undefined) returned Pf growth 48h inconclusive, Pf growth 96h -27%, Shiga inhibitor -9, Cycloheximide cs -2 and NS1 function inh -4%.
Screening CCN(CC)S(=O)(=O)c1ccc(NCC2COc3ccccc3O2)c([N+](=O)[O-])c1 (centres undefined) returned Pf growth 48h inconclusive, Pf growth 96h inconclusive, Shiga inhibitor 21, Cycloheximide cs 20* and NS1 function inh 12%.
For Cc1nc(Cl)sc1C(=O)Nc1ccccc1 the results were Pf growth 48h 1%, Pf growth 96h inconclusive, Shiga inhibitor 21, Cycloheximide cs 11* and NS1 function inh 0%.
`COc1ccc(-c2cc(=O)oc3c(C)c(OCC(=O)NCC4CCC(C(=O)O)CC4)ccc23)cc1` (centres undefined) gave Pf growth 48h -34%, Pf growth 96h 13µM*, Shiga inhibitor -4, Cycloheximide cs -1 and NS1 function inh 20%.
Cc1nn(C(C)C)c(C)c1CN1CCC(C(=O)Nc2cccc(-c3cccc(F)c3)c2)CC1 was read as Pf growth 48h inconclusive, Pf growth 96h -17%, Shiga inhibitor -28, Cycloheximide cs -4 and NS1 function inh 1%.
For NS(=O)(=O)c1ccc(NCc2cnc3ccccc3n2)cc1 the results were NS1 function inh 0%.
For COC(=O)c1ccc(CSc2nc3ccccc3o2)cc1 the results were Pf growth 48h 181%, Pf growth 96h 57%, Shiga inhibitor 55*, Cycloheximide cs 30* and NS1 function inh -43%.
`COc1ccccc1C(=O)Nc1ccc2c(c1)CN(Cc1cnc(C)s1)CC2` gave Pf growth 48h inconclusive, Pf growth 96h inconclusive, Shiga inhibitor 29*, Cycloheximide cs 12* and NS1 function inh -6%.
Clc1ccc(-c2ccc(CNCC3CCCO3)o2)cc1 (centres undefined) was read as Pf growth 48h 34%, Pf growth 96h 55%, Shiga inhibitor 96*, Cycloheximide cs 35* and NS1 function inh -3%.
COc1ccc(CNCC(O)(c2ccccc2)c2ccc(F)cc2)cc1OC (centres undefined) was read as Pf growth 48h 7.4µM*, Pf growth 96h 8.3µM*, Shiga inhibitor -4, Cycloheximide cs 7 and NS1 function inh -1%.
Screening O=C(NCCc1ccccc1)c1ccc(Cl)c(S(=O)(=O)N2CCOCC2)c1 returned Pf growth 48h inconclusive, Pf growth 96h 10µM*, Shiga inhibitor 31, Cycloheximide cs 24* and NS1 function inh 12%.
CCc1cccc(NC(=O)C2CCCC2)c1 was read as Pf growth 48h 16%, Pf growth 96h 97%, Shiga inhibitor 8, Cycloheximide cs -2 and NS1 function inh -10%[9.22 µM].
Screening Cc1ccc(CNC(=O)CCSCc2ccc(C)cc2)cc1 returned Pf growth 48h 13%, Pf growth 96h inconclusive, Shiga inhibitor -6, Cycloheximide cs -2 and NS1 function inh -7%.
CN1CCN(C(=O)/C(=C/c2cccs2)NC(=O)c2ccco2)CC1 was read as Pf growth 48h 13%, Pf growth 96h inconclusive, Shiga inhibitor -9, Cycloheximide cs -1 and NS1 function inh 1%.
